HT1080-NT tox = kills 2HG-producing HT-1080-NT fibrosarcoma cells. HT-1080-NT fibrosarcoma viability, CellTiter-Glo ATP luminescence, 48 h. Potency, µM (highest dose often 46.1 µM), for the others: at the highest dose activity, negative = less viability, usual class: cytotoxic. 1.6% of 360,000 active. AID 686970;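 also: NT is the 2HG producing partner of a matched IDH1 knockdown line; potency is read from the fitted curve at half-maximal effect; 0% = DMSO-treated cells and -100% = media-only wells without cells; nearly all actives have a fitted effect of over 55% in size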
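HT-1080-NT; 750 cells/well; 5% FBS RPMI; 48 h compound, 37 degrees C; CellTiter-Glo luminescence; curve fitting and curve-class assignment.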
TDP1 cell CPT = DT40-hTDP1 cell growth loss with CPT; 12% of 420,000 active; Potency, µM (titrated, usually from 46.2 µM), for the others: at the top dose activity change, negative = growth inhibition, usual class: inhibitors; chicken DT40 Tdp1-/-;hTDP1 cells + 20 nM CPT, ATP luminescence, 48 h; also: potency is read from the fitted curve at half-maximal effect; nearly all actives have a fitted effect of over 55% in size
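Cell growth measured by CellTiter-Glo luminescence after a minimum 48 h, 37 C compound exposure with 20 nM CPT in Tdp1-knockout DT40 cells stably expressing hTDP1, seeded 400/well; qHTS titration format.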
IL1B secr inh = blocks inflammasome-driven IL-1 beta release. AID 743279. THP-1 LPS/ATP IL-1B secretion, AlphaLISA, 16 h; hits give low values. 4.7% of 360,000 active. activity change, % at 57.5 µM; in the data active = activity change below about -50%; inconclusive = mostly about -30% to -49%
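Secreted IL-1B measured by AlphaLISA bead assay after 16 h compound exposure of THP-1 cells; compounds (final up to 57.5 uM) added 1 h before LPS (250 ng/mL) and ATP (1.25 mM) stimulation; lower signal means less secretion.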
HT1080 IDH1KD tx = kills HT-1080 cells with IDH1 knockdown | Potency, µM (highest dose often 46.1 µM), inactives show top-dose activity, negative = toxicity, most hits filed as cytotoxic | 2% of 360,000 active | HT-1080 IDH1 knockdown viability, ATP luminescence, 48 h;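 also: potency is read from the fitted curve at half-maximal effect; 0% = DMSO wells and -100% = cell-free medium wells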
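% activity derives from luminescence (CellTiter-Glo), normalised to DMSO and no-cell wells. HT-1080-IDH1KD cells, 750/well, had 48 h compound exposure at 37 °C.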
ELG1 DNA repair = blocks ELG1-dependent DNA repair in HEK293T cells; AID 504467; Potency, µM (doses to about 46.1 µM), for inactives: top-dose activity change, negative = inhibition, hits mostly inhibitors; 2.3% of 330,000 active; HEK293T ELG1-luciferase reporter, luminescence, 16 h; DNA damage induced by 5-fluorouridine; also: potency is read from the fitted curve at half-maximal effect; nearly all actives have a fitted effect of over 55% in size
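HEK293T cells expressing luciferase-tagged ELG1 (2,000/well) received 5-Fluorouridine plus compound or DMSO for 16 hr at 37 °C. Luciferase was read by ONE-Glo luminescence after 30 min at room temperature.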
TDP1 cell noCPT = qHTS for Inhibitors of human tyrosyl-DNA phosphodiesterase 1 (TDP1): qHTS in cells in absence of CPT. DT40 Tdp1-/- hTDP1 cells, no CPT, ATP luminescence, 48 h. Potency, µM (doses to about 46.2 µM), inactives show top-dose activity change, negative = growth inhibition, most hits filed as inhibitors. 15% of 420,000 active. AID 686978, 2013; also: potency is read from the fitted curve at half-maximal effect; nearly all actives have a fitted effect of over 55% in size
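Readout: luminescence from CellTiter-Glo after 30 min in the dark at RT. Cells: DT40 Tdp1-/- with stable hTDP1, 400/well. Exposure: compounds alone, ≥48 hr, 37 °C.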
An asterisk follows results filed as active; i = inactive; ? = inconclusive; nt = not tested or not shown. An excerpt weighted towards active compounds, which were near 19% of everything screened. Unless noted, calls follow the shape of the dose curve; as a rule, active = well fitted curve in the direction sought with a large enough effect; inconclusive = small, poorly fitted or top-dose-only effect, or another doubt; inactive = no such curve, though single readings can be large; an effect the other way counts as inactive or inconclusive. Unless noted, % is scaled to controls: 0 for no effect and ±100 for the full control effect.

SMILES | HT1080-NT tox | TDP1 cell CPT | IL1B secr inh | HT1080 IDH1KD tx | ELG1 DNA repair | TDP1 cell noCPT
O=C(C(Sc1ccccc1)c1ccccc1)N1CCN(c2ccccc2)CC1 (stereo not given) | -4.6% | ? | ? | -11.7% | -16.7% | ?
CC(=O)c1c(C)[nH]c(C(=O)OCn2nnc3ccccc3c2=O)c1C | -9.1% | 16.4µM* | 13.2 | -11.2% | 18.4µM* | 16.4µM*
CCOc1cc(C(=S)N2CCCCC2)ccc1OS(=O)(=O)c1ccc(Cl)cc1 | -24.8% | 16.4µM* | -8.2 | -6.2% | ? | 23.1µM*
COc1ccc(Cn2c(CCC(=O)NCc3ccc(Cl)cc3)nc3cccnc32)cc1 | nt | -4.1% | nt | nt | nt | ?
Cc1cc(C)cc(NC(=S)Nc2ccccn2)c1 | 1.9% | 13µM* | i | 1.8% | 4.6% | 10.3µM*
O=C(CN(C(=O)c1csnn1)c1ccc(Br)cc1)NC1CCCCC1 | -7.5% | 2.5% | -0.4 | 13.2% | ? | -21.2%
Cc1ccc(/C=C2/Sc3ccc(C(=O)NCc4ccccn4)cc3NC2=O)cc1 | -29.2% | ? | -1.8 | 2.1% | 17.8% | -10.0%
N#C/C(=C\Nc1ccc2c(c1)OCCO2)c1nc2ccccc2[nH]1 | 0.0% | ? | -24.5 | -8.8% | ? | 20.6µM*
CCN(CC)S(=O)(=O)c1ccc(N2CCN(CCO)CC2)nc1 | 23.4% | 2.7% | 0.3 | 26.8% | 12.7% | 6.9%
COc1ccc(-c2noc(CCC(=O)NCCCN3CCN(c4ccccc4F)CC3)n2)cc1 | -1.2% | 23.1µM* | -23.3 | -9.3% | ? | 16.4µM*
O=C(O)c1cccc(-n2c(/C=C/c3ccccc3)nc3ccccc3c2=O)c1 | -0.4% | ? | 5.2 | -2.9% | 15.0% | ?
Cc1ccc(NC(=O)CCCn2c(=O)c3cccn3c3cccnc32)c(C)c1 | nt | 8.9% | nt | nt | nt | -5.6%
Cc1ccc(S(=O)(=O)N2CCCCC2)cc1C(=O)OCC(=O)N1c2ccccc2NC(=O)C1(C)C | 14.0% | ? | -7.2 | 11.7% | ? | ?
Cn1c(C(=O)N2CCCC(C(=O)NCCCc3ccccc3)C2)cc2sccc21 (stereo not given) | -21.7% | 18.4µM* | -9.7 | -16.9% | 0.0% | 10.3µM*
Nc1nc(N)nc(Cc2ccccc2O)n1 | 0.1% | 6.1% | 15.1 | 2.8% | 15.0% | 22.0%
CC1(c2nnnn2Cc2ccccc2)CCC(=O)N1Cc1cccs1 (stereo not given) | 10.0% | -2.3% | 79.6 | 24.2% | nt | -12.4%
Cc1c(C(=O)N2CCCC2)sc2ncnc(NCCc3ccccn3)c12 | nt | -2.2% | nt | nt | nt | -16.7%
O=C(O)CC(NC(=O)COc1ccccc1)c1cccc([N+](=O)[O-])c1 (stereo not given) | 5.1% | -22.2% | 11.7 | 7.8% | 0.0% | 4.1%
CNC(=O)c1sc2nc(-c3ccc(OC)cc3)cn2c1C | 13.3% | -9.8% | -14.5 | 4.9% | ? | ?
CC(=O)Nc1ccc(Nc2nnc(-c3ccc(C)c(S(=O)(=O)NCC4CCCO4)c3)c3ccccc23)cc1 (stereo not given) | -3.9% | -2.6% | -9.6 | -2.1% | 20.6µM* | 3.2%
C#CCOCCOCCOCCNc1nc(N2CCOCC2)nc(N2CCN(C(=O)[C@H](C)n3cc(CCC(=O)O)nn3)CC2)n1 | 18.0% | 8.1% | 17.2 | 9.5% | nt | -1.6%
Cc1ccccc1-c1cc(C(=O)O)nn1CC1CC(c2cccc([N+](=O)[O-])c2)=NO1 (stereo not given) | -28.4% | 11.8% | -2.1 | -1.0% | 6.9% | -4.1%
Cc1cc(C)c(NC(=O)Cn2c(=O)n(-c3cccc(C(F)(F)F)c3)c(=O)c3c(C)c(C)sc32)c(C)c1 | nt | -16.9% | nt | nt | nt | -5.1%
Cc1ccc(CSCC(=O)N2CCN(c3ccc(F)cc3)CC2)cc1 | 1.7% | 25.9µM* | -17.2 | ? | -3.6% | 23.1µM*
CCN(c1ccc(C)cc1)S(=O)(=O)c1nnc(NC(=O)C2CCCCC2)s1 | nt | ? | nt | nt | nt | 10.3µM*
